Assay results reported in PubChem BioAssay (NCI).
The panel holds about 79,000 compounds, 15% with a hit somewhere; the sample as a whole holds those more often. Calls of active or inactive are those of the source. Cut-off read from the data, not from the text of the source: active = growth inhibition above about 70%; inactive = the rest.

What was measured:
[1] = NCI Yeast Anticancer Drug Screen. Data for the wt1 strain (AID 149);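 note: 0% = growth of vehicle-treated wt1 cultures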; conditions: S. cerevisiae wt1 strain (SPY 50644) growth inhibition, stronger effect = higher value
Procedure, shortened: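 Measured: growth of wt1 yeast under compound versus vehicle treatment, reported as inhibition.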

[2] = NCI Yeast Anticancer Drug Screen. Data for the rad50EPP+ strain (AID 151);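 note: 0% = growth of vehicle-treated control cultures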; conditions: S. cerevisiae rad50 mutant strain, stronger effect = higher value
Procedure, shortened: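 Growth inhibition read against vehicle controls in rad50EPP+ yeast, a strain altered in DNA damage repair, after compound exposure.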

[3] = NCI Yeast Anticancer Drug Screen. Data for the mgt1 strain (AID 153); conditions: S. cerevisiae mgt1 mutant growth inhibition, stronger effect = higher value
Procedure, shortened: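 mgt1 yeast grown with test compound; read-out is growth inhibition versus vehicle-treated cultures.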

[4] = NCI Yeast Anticancer Drug Screen. Data for the rad50 strain (AID 155);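 note: 0% = growth of vehicle-only cultures of the same strain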; conditions: S. cerevisiae rad50 strain growth inhibition, stronger effect = higher value
Procedure, shortened: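 Growth of the mutant yeast was measured after compound exposure and referenced to vehicle-treated cultures.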

[5] = NCI Yeast Anticancer Drug Screen. Data for the mec2-1 strain (AID 157); conditions: S. cerevisiae mec2-1 strain, stronger effect = higher value
Procedure, shortened: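 Yeast mec2-1 mutant treated with compound. Readout: growth inhibition vs vehicle controls.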

[6] = NCI Yeast Anticancer Drug Screen. Data for the rad14 strain (AID 159);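 note: 0% = growth of vehicle-treated control cultures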; conditions: S. cerevisiae rad14 strain growth inhibition, stronger effect = higher value
Procedure, shortened: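 Here, inhibition of yeast growth was measured after compound exposure, using a strain with a genetic defect in DNA damage repair and vehicle-treated cultures as the reference.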

[7] = NCI Yeast Anticancer Drug Screen. Data for the sgs1 mgt1 strain (AID 161);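 note: 0% = growth of cultures given vehicle only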; conditions: S. cerevisiae sgs1 mgt1 strain, stronger effect = higher value
Procedure, shortened: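 Mutant yeast exposed to compound; growth scored against vehicle-only wells.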

[8] = NCI Yeast Anticancer Drug Screen. Data for the CLN2oe strain (AID 163);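 note: 0% = growth of vehicle-only control cultures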; conditions: S. cerevisiae CLN2oe strain, stronger effect = higher value
Procedure, shortened: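 Read-out: yeast growth inhibition, expressed relative to vehicle-only controls. The strain bears an engineered cell-cycle alteration.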

[9] = NCI Yeast Anticancer Drug Screen. Data for the cln2 rad14 strain (AID 165);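 note: 0% = growth equal to vehicle treated cultures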; conditions: S. cerevisiae cln2 rad14 strain, stronger effect = higher value
Procedure, shortened: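 cln2 rad14 yeast strain; compound exposure; growth inhibition read vs vehicle controls.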

[10] = NCI Yeast Anticancer Drug Screen. Data for the bub3 strain (AID 167); conditions: S. cerevisiae bub3 mutant strain, stronger effect = higher value
Procedure, shortened: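 Whole-cell yeast assay. The mutant strain was incubated with compounds, and growth inhibition was determined by comparison with vehicle-treated cells.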

[11] = NCI Yeast Anticancer Drug Screen. Data for the wt2 strain (AID 169);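 note: 0% = growth of vehicle-treated yeast cultures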; conditions: S. cerevisiae wt2 strain growth inhibition, stronger effect = higher value
Procedure, shortened: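 Read-out: growth inhibition versus vehicle-treated control cultures after compound exposure of the yeast strain.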

[12] = NCI Yeast Anticancer Drug Screen. Data for the mlh1 strain (AID 171);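 note: 0% = growth of vehicle-treated control cultures of the same strain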; conditions: S. cerevisiae mlh1 strain growth inhibition, stronger effect = higher value
Procedure, shortened: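 Read-out: growth inhibition versus vehicle controls. Strain: engineered yeast with a defined DNA repair or cell cycle defect, compound-treated.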

[13] = NCI Yeast Anticancer Drug Screen. Data for the sgs1 strain (AID 173);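 note: 0% = growth of vehicle-only control cultures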; conditions: S. cerevisiae sgs1 mutant, stronger effect = higher value
Procedure, shortened: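 Read-out: yeast growth inhibition relative to vehicle controls, following compound exposure of a strain with a defined DNA repair/cell cycle alteration.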

[14] = NCI Yeast Anticancer Drug Screen. Data for the mlh1 rad18 strain (AID 175); conditions: S. cerevisiae mlh1 rad18 strain growth inhibition, stronger effect = higher value
Procedure, shortened: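 Yeast w/ defined DNA-repair lesions; compound exposure; growth vs vehicle controls → % inhibition.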

[15] = NCI Yeast Anticancer Drug Screen. Data for the rad18 strain (AID 177); conditions: S. cerevisiae rad18 mutant growth inhibition, stronger effect = higher value
Procedure, shortened: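 Readout: growth inhibition vs vehicle controls. Cells: genetically altered yeast strain, DNA repair defect.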

[16] = at 5.0 µM (retest, dose inferred, filed as 0.5)
[17] = at 50.0 µM (retest, dose inferred, filed as 5.0)

Measured: growth inhibition

Cc1cnccc1N=Nc1ccc(N(C)C)cc1
active: [2]; at 100.0 µM 90% | [4]; at 50.0 µM 81.8% | [10]; at 50.0 µM 89% | [10]; at 100.0 µM 79%
inactive: [1]; at 1.2 µM -5% | [1]; at 3.7 µM -6% | [1]; at 11.0 µM -8% | [1]; at 33.0 µM 1% | [1]; at 100.0 µM 1% | [2]; at 1.2 µM 2% | [2]; at 3.7 µM 3% | [2]; at 11.0 µM 7% | [2]; at 33.0 µM 43% | [3]; at 1.2 µM 2% | [3]; at 3.7 µM -2% | [3]; at 11.0 µM 2% | [3]; at 33.0 µM 31% | [3]; at 100.0 µM 41% | [4]; at 1.2 µM -4% | [4]; at 3.7 µM -4% | [4]; [16] -109% | [4]; at 11.0 µM 13% | [4]; at 33.0 µM 27% | [4]; [17] -2% | [4]; at 100.0 µM 37% | [5]; at 1.2 µM -3% | [5]; at 3.7 µM 1% | [5]; [16] -42% | [5]; at 11.0 µM -21% | [5]; at 33.0 µM -4% | [5]; [17] -34% | [5]; at 50.0 µM 30.9% | [5]; at 100.0 µM 3% | [6]; at 1.2 µM -3% | [6]; at 3.7 µM -5% | [6]; at 11.0 µM 12% | [6]; at 33.0 µM 39% | [6]; at 100.0 µM 51% | [7]; [16] -23% | [7]; [17] 46% | [7]; at 50.0 µM 65.8% | [8]; at 1.2 µM 3% | [8]; at 3.7 µM 8% | [8]; at 11.0 µM 15% | [8]; at 33.0 µM 30% | [8]; at 100.0 µM 30% | [9]; [16] -43% | [9]; [17] -19% | [9]; at 50.0 µM 34% | [10]; at 1.2 µM 8% | [10]; at 3.7 µM 10% | [10]; [16] -33% | [10]; at 11.0 µM 14% | [10]; at 33.0 µM 32% | [10]; [17] 69% | [11]; at 1.2 µM 0% | [11]; at 3.7 µM -1% | [11]; at 11.0 µM 2% | [11]; at 33.0 µM 13% | [11]; at 100.0 µM 4% | [12]; at 1.2 µM -1% | [12]; at 3.7 µM 1% | [12]; at 11.0 µM 0% | [12]; at 33.0 µM 24% | [12]; at 100.0 µM 31% | [13]; at 1.2 µM 2% | [13]; at 3.7 µM 3% | [13]; at 11.0 µM 32% | [13]; at 33.0 µM 52% | [13]; at 100.0 µM 49% | [14]; [16] -95% | [14]; [17] -7% | [14]; at 50.0 µM 36.1% | [15]; at 1.2 µM -4% | [15]; at 3.7 µM -4% | [15]; at 11.0 µM 9% | [15]; at 33.0 µM 25% | [15]; at 100.0 µM 30%

CN(C)CCn1c2ccccc2c2nc3cc4ccccc4cc3nc21
inactive: [1]; at 1.2 µM 15% | [1]; at 3.7 µM 23% | [1]; at 11.0 µM 28% | [2]; at 1.2 µM 0% | [2]; at 3.7 µM 38% | [3]; at 1.2 µM -2% | [3]; at 3.7 µM 4% | [3]; at 11.0 µM 14% | [3]; at 33.0 µM 69% | [4]; at 1.2 µM 12% | [4]; at 3.7 µM 34% | [4]; [16] 48% | [5]; at 1.2 µM -18% | [5]; at 3.7 µM -10% | [5]; [16] 26% | [5]; at 11.0 µM 14% | [6]; at 1.2 µM -4% | [6]; at 3.7 µM 7% | [6]; at 11.0 µM 28% | [7]; [16] 10% | [8]; at 1.2 µM 0% | [8]; at 3.7 µM 3% | [8]; at 11.0 µM 21% | [8]; at 33.0 µM 57% | [9]; [16] 30% | [10]; at 1.2 µM -13% | [10]; at 3.7 µM 10% | [10]; [16] 13% | [10]; at 11.0 µM 3% | [11]; at 1.2 µM 18% | [11]; at 3.7 µM 15% | [11]; at 11.0 µM 27% | [12]; at 1.2 µM 2% | [12]; at 3.7 µM 9% | [12]; at 11.0 µM 33% | [13]; at 1.2 µM -2% | [13]; at 3.7 µM 5% | [13]; at 11.0 µM 25% | [14]; [16] 34% | [15]; at 1.2 µM -11% | [15]; at 3.7 µM -10% | [15]; at 11.0 µM 11%
active: [1]; at 33.0 µM 78% | [1]; at 100.0 µM 98% | [2]; at 11.0 µM 88% | [2]; at 33.0 µM 94% | [2]; at 100.0 µM 97% | [3]; at 100.0 µM 98% | [4]; at 11.0 µM 85% | [4]; at 33.0 µM 95% | [4]; [17] 95% | [4]; at 50.0 µM 89% | [4]; at 100.0 µM 98% | [5]; at 33.0 µM 70% | [5]; [17] 99% | [5]; at 50.0 µM 86.6% | [5]; at 100.0 µM 98% | [6]; at 33.0 µM 80% | [6]; at 100.0 µM 99% | [7]; [17] 91% | [7]; at 50.0 µM 88% | [8]; at 100.0 µM 98% | [9]; [17] 94% | [9]; at 50.0 µM 84.3% | [10]; at 33.0 µM 72% | [10]; [17] 95% | [10]; at 50.0 µM 87.6% | [10]; at 100.0 µM 98% | [11]; at 33.0 µM 77% | [11]; at 100.0 µM 98% | [12]; at 33.0 µM 80% | [12]; at 100.0 µM 98% | [13]; at 33.0 µM 85% | [13]; at 100.0 µM 98% | [14]; [17] 98% | [14]; at 50.0 µM 71.2% | [15]; at 33.0 µM 87% | [15]; at 100.0 µM 98%

CCCCCCCCCCCCOC1C(COCCN2CCCC2)OC2OC(C)(C)OC21 (stereo unspecified)
active: [1]; at 11.0 µM 93% | [1]; at 33.0 µM 99% | [1]; at 100.0 µM 99% | [2]; at 33.0 µM 97% | [2]; at 100.0 µM 98% | [3]; at 11.0 µM 97% | [3]; at 33.0 µM 98% | [3]; at 100.0 µM 98% | [4]; at 11.0 µM 98% | [4]; at 33.0 µM 98% | [4]; [17] 99% | [4]; at 50.0 µM 93% | [4]; at 100.0 µM 98% | [5]; at 11.0 µM 97% | [5]; at 33.0 µM 99% | [5]; [17] 99% | [5]; at 50.0 µM 93.4% | [5]; at 100.0 µM 98% | [6]; at 11.0 µM 98% | [6]; at 33.0 µM 98% | [6]; at 100.0 µM 98% | [7]; [17] 99% | [7]; at 50.0 µM 90.2% | [8]; at 11.0 µM 71% | [8]; at 33.0 µM 98% | [8]; at 100.0 µM 98% | [9]; [17] 97% | [9]; at 50.0 µM 90.3% | [10]; at 11.0 µM 96% | [10]; at 33.0 µM 98% | [10]; [17] 98% | [10]; at 50.0 µM 88.5% | [10]; at 100.0 µM 98% | [11]; at 11.0 µM 78% | [11]; at 33.0 µM 98% | [11]; at 100.0 µM 98%
inactive: [1]; at 1.2 µM 23% | [1]; at 3.7 µM 15% | [2]; at 1.2 µM 36% | [2]; at 3.7 µM 27% | [2]; at 11.0 µM 2% | [3]; at 1.2 µM 3% | [3]; at 3.7 µM 2% | [4]; at 1.2 µM 5% | [4]; at 3.7 µM 1% | [4]; [16] 13% | [5]; at 1.2 µM 18% | [5]; at 3.7 µM 11% | [5]; [16] 2% | [6]; at 1.2 µM 11% | [6]; at 3.7 µM 14% | [7]; [16] 19% | [8]; at 1.2 µM -5% | [8]; at 3.7 µM 23% | [9]; [16] 42% | [10]; at 1.2 µM -18% | [10]; at 3.7 µM -16% | [10]; [16] 29% | [11]; at 1.2 µM -13% | [11]; at 3.7 µM -28%
